# Not all results are given here.
# aSyn UTR act – Activators working through SNCA 5'UTR binding (MLPCN); 7.1% of 300,000 active; activity score, % (tested at 7.5 µM), hits read low; alpha-synuclein 5'UTR reporter, activators screen; in the data active = activity score below about -60%
# Hits are given with their value; i = inactive.
SMILES,aSyn UTR act
COc1cccc(NC(=O)C(=O)NCCC2CCCCN2S(=O)(=O)c2cccs2)c1 (stereo not drawn),-148
COc1ccc(CC(=O)O/N=C(\N)c2ccccn2)cc1,-76
O=C(Cc1cccs1)Nc1cccc(-c2nc3cc4ccccc4cc3[nH]2)c1,-92
O/C(=C\c1ccc2ccccc2n1)c1ccncc1,-69
O=C(COc1ccccc1[N+](=O)[O-])N/N=C/c1cccc(OC(=O)c2ccc3c(c2)OCO3)c1,-157
Cc1c(OCc2ccc([N+](=O)[O-])cc2)ccc2c3c(c(=O)oc12)CCC3,-114
Cc1ncc(CO)c(/C=N/Nc2ccc(C(F)(F)F)cn2)c1O,i
N#Cc1ccc(N2Cc3ccccc3C2=NC(=O)c2cccnc2Cl)cc1,-106
c1ccc(-c2cc(N3CCCCCC3)n[nH]2)cc1,-74
O=C(c1ccc(CS(=O)Cc2ccccc2Cl)o1)N1CCN(C2CCCCC2)CC1 (stereo not drawn),-74
C=C(C)CNC(=S)Nc1nc2c(cc1C(=O)OCC)CCCC2,-105
COCCN(CC(=O)NC1CCCCC1)C(=O)/C=C/C(=O)c1ccc(OC)cc1O,i
O=C(N/C=C/c1ccccc1)c1ccccc1,-135
CC(C)c1ccc2c(c1)CCC1C(C)(CN)CCCC21C (stereo not drawn),i
CC(=O)Oc1ccc2occ(-c3ccccc3)c2c1,-136.6
O=C(/C=C/c1ccc(OCCCF)cc1)Nc1ccnc(-c2ccncc2)n1,-209
Cc1cc(C)cc(C(=O)N2CC(=O)Nc3ccccc32)c1,i
CC(=O)Oc1ccc2occ(C(=O)c3cccs3)c2c1,-175.1
Cc1ccc(C)c(-c2nnc(NC(=O)c3ccc([N+](=O)[O-])o3)o2)c1,-63
O=C(NN=C1CCCCCC1)c1c[nH]c2ccccc12,-77
Cc1ccc(-c2csc(NC(CO)c3nc4ccccc4n3CCOCCO)n2)cc1 (stereo not drawn),-71.4
Cc1cc(NC(=O)CSc2nc(C3CC3)nc3sc4c(c23)CCC(C)C4)no1 (stereo not drawn),-70
Cc1sc(=NC(=O)c2ccco2)n(C)c1-c1ccc(Cl)cc1,-101
C=CCNc1nc(Nc2ccccc2F)nc(OCC)n1,-122.2
O=C(Nc1nc2ccsc2c(=O)s1)c1ccc(F)cc1,-158.2
SMILES,aSyn UTR act
CN(c1ccc(O)cc1)c1nc(O)c(C2=c3ccccc3=NC2=O)s1,-155
CCCCn1c(/C=N/Nc2nc3ccccc3[nH]2)nc2ccccc21,-433
Cc1ccc2nc(NC(=O)COC(=O)c3ccco3)sc2c1,-96.9
Cc1ccc(Nc2c([N+](=O)[O-])ccc3c2=NC2(CCCCC2)N=3)cc1,-68
Cc1onc(-c2ccccc2Cl)c1C(=O)N1CCN(c2cccc(Cl)c2)CC1,i
O=C(NCCc1ccccc1)c1cnc2ccccc2n1,-99
C/C(=N\NC(=O)c1nn(C)c(C)c1Br)c1ccc(NC(=O)c2ccoc2C)cc1,-115
COCCCN1CN=C(Nc2nc3ccccc3o2)NC1,-81.7
CS(=O)(=O)N1N=C(c2ccc3nccnc3c2)CC1c1ccccc1 (stereo not drawn),-79.1
CC1=Nc2cc(C(=O)NCc3ccco3)ccc2Sc2ccc(C)cc21,i
O=C(COc1ccc(Br)cc1)Nc1ccc(-c2nnc(-c3ccco3)o2)cc1,-80
COCC(C)NC(=O)c1cc(-c2ccccc2OC)on1 (stereo not drawn),-102.2
COc1ccc(C(=O)Nc2cccc(C(C)=O)c2)cc1OC,-70.9
O=c1oc2c(-c3cccc(F)c3)cc(O)cc2s1,-79.5
Clc1ccc(/C=N/Nc2ccccn2)cc1,-162.9
CCOCC(=O)Nc1nc2ccc(OC)cc2s1,-89
Cc1nc(NC(=O)c2ccc(F)cc2)nc2cc3c(cc12)OCO3,-120
CCCOc1cccc(C(=O)NC(=S)Nc2ccc(N3CCN(C)CC3)cc2)c1,-68.8
CCC(=O)Nc1ccc(NC(=O)C23CC4CC(CC(C4)C2)C3)cn1,-93.5
CCc1ccc(O)c(N=Cc2cccc(C)c2O)c1,-131.1
O=C1C(Cl)=C(Nc2ccccc2O)C(=O)N1CCc1ccccc1,-87
COc1ccc(/C=C/c2nc3ccccc3n2Cc2ccc(OC)c(OC)c2)cc1,-191
Cc1ccc2oc(-c3ccco3)cc(=O)c2c1,-171
c1ccc2c(c1)Cn1nc(Cc3nc4c(s3)CCCC4)nc1-2,-79
Cc1[nH]n(-c2cccc(Cl)c2)c(=O)c1C=NCc1ccco1,-134
SMILES,aSyn UTR act
CC(C)(C)C(=O)/C=C(N)/C=C/c1ccccc1,-76
C(=N\Nc1nc2ccccc2s1)/c1cccs1,-211.7
Fc1ccc(-c2nnsc2Sc2ccccn2)cc1,-84
COc1cc(/C=C(/C#N)C(=O)Nc2ccccc2)c(Br)cc1OCc1ccc(C(=O)O)cc1,-67
CCCC(=O)Nc1ccc(NC(=O)c2cccc(OC)c2)nc1,-159.8
CCOc1ccc(/C=C/C(=O)c2ccccc2)cc1,-178.8
O=C1/C(=C/Nc2ccc3c(c2)OCO3)CCc2ccccc21,i
Clc1ccc(SCc2cn3cccnc3n2)cc1,-64.4
O=C1CC(c2ccccc2)Sc2nc3ccccc3n21 (stereo not drawn),-196
CC(=O)Nc1ccc(C#Cc2ccc(NC(C)=O)cc2)cc1,i
COCC(=O)Nc1c(C(=O)Nc2ccc3c(c2)OCO3)oc2ccccc12,-116.7
Cc1ccc(NC(=O)c2cc3ccccc3oc2=O)cc1S(=O)(=O)N(C)C,i
COc1ccc(OCCn2cnc3ccccc32)cc1,-70
